# Source: ChEMBL document CHEMBL1961873, “Compounds: GSK PKIS; Assays: Nanosyn kinase panel” (2012)
# How the values were obtained:
# [1] = target: T1, Inhibitor of nuclear factor kappa-B kinase subunit epsilon (Homo sapiens) (UniProt Q14164); details: at 1 µM;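 note: reported values are averaged percent inhibition figures against human IKKε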
# T1 sequence (whole entry): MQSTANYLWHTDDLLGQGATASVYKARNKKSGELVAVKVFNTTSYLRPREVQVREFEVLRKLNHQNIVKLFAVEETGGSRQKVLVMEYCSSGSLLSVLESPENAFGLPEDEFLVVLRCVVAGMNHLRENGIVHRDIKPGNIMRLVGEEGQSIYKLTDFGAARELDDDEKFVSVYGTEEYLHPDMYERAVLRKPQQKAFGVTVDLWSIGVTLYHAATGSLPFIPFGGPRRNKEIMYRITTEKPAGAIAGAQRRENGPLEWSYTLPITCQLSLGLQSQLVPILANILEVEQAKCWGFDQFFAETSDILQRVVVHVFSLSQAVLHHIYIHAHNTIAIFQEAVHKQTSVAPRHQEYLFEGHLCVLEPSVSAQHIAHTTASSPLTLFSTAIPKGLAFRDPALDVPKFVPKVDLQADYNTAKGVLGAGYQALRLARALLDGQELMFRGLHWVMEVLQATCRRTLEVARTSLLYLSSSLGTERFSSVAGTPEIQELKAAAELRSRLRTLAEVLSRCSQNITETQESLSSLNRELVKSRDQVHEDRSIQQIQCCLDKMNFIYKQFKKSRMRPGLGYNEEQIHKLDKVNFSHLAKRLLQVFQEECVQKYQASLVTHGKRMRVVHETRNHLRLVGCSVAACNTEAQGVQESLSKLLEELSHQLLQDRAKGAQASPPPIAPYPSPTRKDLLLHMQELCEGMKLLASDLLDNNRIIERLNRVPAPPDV
# [2] = target: T2, Serine/threonine-protein kinase Nek1 (Homo sapiens) (UniProt Q96PY6); details: at 0.1 µM
# T2 sequence (whole entry): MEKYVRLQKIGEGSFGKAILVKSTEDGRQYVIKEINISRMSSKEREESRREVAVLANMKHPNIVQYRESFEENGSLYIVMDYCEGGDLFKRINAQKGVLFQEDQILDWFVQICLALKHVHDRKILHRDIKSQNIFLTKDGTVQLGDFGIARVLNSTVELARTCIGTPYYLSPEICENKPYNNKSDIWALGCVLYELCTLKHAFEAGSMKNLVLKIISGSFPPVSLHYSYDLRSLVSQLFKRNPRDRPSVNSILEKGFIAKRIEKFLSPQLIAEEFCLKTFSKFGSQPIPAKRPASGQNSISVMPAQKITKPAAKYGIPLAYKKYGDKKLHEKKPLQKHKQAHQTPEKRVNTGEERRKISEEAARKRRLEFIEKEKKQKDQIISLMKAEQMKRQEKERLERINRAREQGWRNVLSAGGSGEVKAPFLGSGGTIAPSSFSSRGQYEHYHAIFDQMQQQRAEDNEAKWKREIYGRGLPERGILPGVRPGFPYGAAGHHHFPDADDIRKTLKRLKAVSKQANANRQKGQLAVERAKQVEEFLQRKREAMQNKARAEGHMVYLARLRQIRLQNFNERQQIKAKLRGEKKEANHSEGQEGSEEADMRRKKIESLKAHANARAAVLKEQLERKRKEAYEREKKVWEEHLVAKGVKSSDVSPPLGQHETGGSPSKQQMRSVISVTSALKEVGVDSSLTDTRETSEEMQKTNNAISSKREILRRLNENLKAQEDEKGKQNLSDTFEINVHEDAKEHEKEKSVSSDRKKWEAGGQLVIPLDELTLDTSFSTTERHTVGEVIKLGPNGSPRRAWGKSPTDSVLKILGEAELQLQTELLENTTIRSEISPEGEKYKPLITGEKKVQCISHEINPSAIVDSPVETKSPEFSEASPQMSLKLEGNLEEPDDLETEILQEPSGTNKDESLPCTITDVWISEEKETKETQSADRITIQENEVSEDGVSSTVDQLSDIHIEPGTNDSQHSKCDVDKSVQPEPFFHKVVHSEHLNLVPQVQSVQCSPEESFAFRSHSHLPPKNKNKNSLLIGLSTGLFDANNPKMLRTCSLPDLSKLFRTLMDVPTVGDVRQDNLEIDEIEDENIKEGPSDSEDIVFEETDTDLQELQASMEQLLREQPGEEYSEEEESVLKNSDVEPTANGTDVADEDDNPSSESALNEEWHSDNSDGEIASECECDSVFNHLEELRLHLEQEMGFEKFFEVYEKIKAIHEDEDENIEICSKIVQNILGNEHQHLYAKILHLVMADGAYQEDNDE
# [3] = target: T2, Serine/threonine-protein kinase Nek1 (Homo sapiens); details: at 1 µM
# [4] = target: T3, Serine/threonine-protein kinase Nek2 (Homo sapiens) (UniProt P51955); details: at 0.1 µM
# T3 sequence (whole entry): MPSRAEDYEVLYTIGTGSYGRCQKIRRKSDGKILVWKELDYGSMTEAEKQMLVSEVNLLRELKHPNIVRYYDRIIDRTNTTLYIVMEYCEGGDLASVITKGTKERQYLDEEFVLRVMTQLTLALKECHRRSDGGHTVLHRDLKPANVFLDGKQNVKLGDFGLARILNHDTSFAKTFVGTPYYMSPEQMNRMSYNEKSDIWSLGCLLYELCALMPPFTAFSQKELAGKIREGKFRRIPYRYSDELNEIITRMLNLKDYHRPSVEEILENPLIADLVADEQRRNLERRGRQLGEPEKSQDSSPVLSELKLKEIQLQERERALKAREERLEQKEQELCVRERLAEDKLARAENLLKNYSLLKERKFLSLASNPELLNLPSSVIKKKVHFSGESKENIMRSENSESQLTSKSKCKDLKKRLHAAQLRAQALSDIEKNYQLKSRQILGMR
# [5] = target: T3, Serine/threonine-protein kinase Nek2 (Homo sapiens); details: at 1 µM
# [6] = target: Serine/threonine-protein kinase Nek6 (Homo sapiens) (UniProt Q9HC98); details: at 0.1 µM
# [7] = target: Serine/threonine-protein kinase Nek6 (Homo sapiens) (UniProt Q9HC98); details: at 1 µM
# [8] = target: Serine/threonine-protein kinase Nek7 (Homo sapiens) (UniProt Q8TDX7); details: at 0.1 µM
# [9] = target: Serine/threonine-protein kinase Nek7 (Homo sapiens) (UniProt Q8TDX7); details: at 1 µM
# [10] = target: T4, Serine/threonine-protein kinase Nek9 (Homo sapiens) (UniProt Q8TD19); details: at 0.1 µM
# T4 sequence (whole entry): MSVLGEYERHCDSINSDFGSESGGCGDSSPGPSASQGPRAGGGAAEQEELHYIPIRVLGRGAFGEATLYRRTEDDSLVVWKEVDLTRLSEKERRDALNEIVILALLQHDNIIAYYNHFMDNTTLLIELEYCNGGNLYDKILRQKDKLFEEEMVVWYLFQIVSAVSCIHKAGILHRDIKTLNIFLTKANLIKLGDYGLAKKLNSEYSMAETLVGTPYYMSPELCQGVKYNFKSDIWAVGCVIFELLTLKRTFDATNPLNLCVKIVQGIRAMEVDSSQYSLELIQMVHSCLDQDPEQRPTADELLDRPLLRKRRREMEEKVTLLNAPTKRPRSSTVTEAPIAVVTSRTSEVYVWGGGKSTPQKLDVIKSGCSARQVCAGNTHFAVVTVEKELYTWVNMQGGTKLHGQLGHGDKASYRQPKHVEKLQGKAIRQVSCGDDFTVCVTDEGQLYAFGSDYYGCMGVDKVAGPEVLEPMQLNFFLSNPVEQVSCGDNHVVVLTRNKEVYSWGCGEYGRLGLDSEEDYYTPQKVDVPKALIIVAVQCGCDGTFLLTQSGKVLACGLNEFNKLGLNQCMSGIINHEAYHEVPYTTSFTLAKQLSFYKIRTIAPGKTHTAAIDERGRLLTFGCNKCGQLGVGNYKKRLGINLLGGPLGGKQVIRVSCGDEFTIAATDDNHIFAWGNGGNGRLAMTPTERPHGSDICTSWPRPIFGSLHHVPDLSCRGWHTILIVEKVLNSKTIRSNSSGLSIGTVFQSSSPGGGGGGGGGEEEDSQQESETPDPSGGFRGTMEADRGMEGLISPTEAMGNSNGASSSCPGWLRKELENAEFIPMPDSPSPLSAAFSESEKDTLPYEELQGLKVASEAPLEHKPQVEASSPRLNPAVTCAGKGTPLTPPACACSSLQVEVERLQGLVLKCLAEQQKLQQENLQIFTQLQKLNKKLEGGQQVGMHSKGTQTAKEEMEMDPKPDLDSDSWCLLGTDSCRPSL
# [11] = target: T4, Serine/threonine-protein kinase Nek9 (Homo sapiens); details: at 1 µM
# [12] = target: Serine/threonine-protein kinase PLK1 (Homo sapiens) (UniProt P53350); details: at 0.1 µM
# [13] = target: Serine/threonine-protein kinase PLK1 (Homo sapiens) (UniProt P53350); details: at 1 µM
# [14] = target: T5, Dual specificity protein kinase TTK (Homo sapiens) (UniProt P33981); details: at 0.1 µM
# T5 sequence (whole entry): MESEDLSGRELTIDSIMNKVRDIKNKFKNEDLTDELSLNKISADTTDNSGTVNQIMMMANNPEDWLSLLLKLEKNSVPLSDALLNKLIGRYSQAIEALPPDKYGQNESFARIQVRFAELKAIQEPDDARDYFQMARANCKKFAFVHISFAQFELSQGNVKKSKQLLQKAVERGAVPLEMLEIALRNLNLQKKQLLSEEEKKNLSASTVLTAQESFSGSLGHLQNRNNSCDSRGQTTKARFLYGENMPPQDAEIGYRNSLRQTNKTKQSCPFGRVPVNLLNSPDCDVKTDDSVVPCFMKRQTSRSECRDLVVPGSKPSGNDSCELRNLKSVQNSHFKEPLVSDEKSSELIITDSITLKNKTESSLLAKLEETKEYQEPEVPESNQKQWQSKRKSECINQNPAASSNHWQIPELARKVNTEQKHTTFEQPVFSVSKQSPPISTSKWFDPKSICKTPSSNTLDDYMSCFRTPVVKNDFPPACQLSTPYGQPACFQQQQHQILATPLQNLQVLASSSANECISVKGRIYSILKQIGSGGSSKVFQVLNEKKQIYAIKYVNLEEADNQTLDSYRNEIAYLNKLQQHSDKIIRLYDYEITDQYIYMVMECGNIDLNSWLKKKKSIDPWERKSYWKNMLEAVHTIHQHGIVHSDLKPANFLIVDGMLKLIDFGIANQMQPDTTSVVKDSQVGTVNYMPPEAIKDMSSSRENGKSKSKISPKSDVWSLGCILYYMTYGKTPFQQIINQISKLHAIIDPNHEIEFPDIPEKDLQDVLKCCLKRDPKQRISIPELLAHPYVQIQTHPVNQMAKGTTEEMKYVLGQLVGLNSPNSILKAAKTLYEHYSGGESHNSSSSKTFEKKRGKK
# [15] = system: T6, Receptor-type tyrosine-protein kinase FLT3 (Homo sapiens), P36888 [D835Y]; details: at 1 µM
# T6 sequence (whole entry): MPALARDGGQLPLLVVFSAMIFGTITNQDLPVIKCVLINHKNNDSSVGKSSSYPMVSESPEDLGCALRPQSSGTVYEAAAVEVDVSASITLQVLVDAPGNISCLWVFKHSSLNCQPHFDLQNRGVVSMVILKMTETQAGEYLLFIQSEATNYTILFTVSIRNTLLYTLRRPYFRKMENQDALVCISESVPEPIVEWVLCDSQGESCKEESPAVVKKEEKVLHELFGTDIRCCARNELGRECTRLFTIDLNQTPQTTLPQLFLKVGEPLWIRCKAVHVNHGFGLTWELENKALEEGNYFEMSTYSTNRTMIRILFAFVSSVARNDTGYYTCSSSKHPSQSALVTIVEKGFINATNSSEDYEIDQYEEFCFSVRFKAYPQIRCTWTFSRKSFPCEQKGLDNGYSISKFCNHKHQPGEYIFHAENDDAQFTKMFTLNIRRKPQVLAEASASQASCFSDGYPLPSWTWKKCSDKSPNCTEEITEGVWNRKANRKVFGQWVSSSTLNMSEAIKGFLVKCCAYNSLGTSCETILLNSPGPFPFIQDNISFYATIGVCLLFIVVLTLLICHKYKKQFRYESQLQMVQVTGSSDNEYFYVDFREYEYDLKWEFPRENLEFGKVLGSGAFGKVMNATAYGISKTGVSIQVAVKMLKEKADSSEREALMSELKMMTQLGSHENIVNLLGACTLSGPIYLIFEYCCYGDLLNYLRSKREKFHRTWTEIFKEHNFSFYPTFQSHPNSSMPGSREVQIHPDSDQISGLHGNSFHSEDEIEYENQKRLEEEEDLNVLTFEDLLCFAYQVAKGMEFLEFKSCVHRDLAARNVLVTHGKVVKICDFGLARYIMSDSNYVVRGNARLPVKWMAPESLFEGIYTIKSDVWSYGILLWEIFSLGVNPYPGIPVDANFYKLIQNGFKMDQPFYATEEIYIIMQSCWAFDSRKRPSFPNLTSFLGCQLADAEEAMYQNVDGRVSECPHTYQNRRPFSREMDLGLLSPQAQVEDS
# [16] = target: Vascular endothelial growth factor receptor 3 (Homo sapiens) (UniProt P35916); details: at 0.1 µM
# [17] = target: Vascular endothelial growth factor receptor 3 (Homo sapiens) (UniProt P35916); details: at 1 µM
# [18] = target: Macrophage colony-stimulating factor 1 receptor (Homo sapiens) (UniProt P07333); details: at 0.1 µM
# [19] = target: Macrophage colony-stimulating factor 1 receptor (Homo sapiens) (UniProt P07333); details: at 1 µM
# [20] = target: Tyrosine-protein kinase Fyn (Homo sapiens) (UniProt P06241); details: at 0.1 µM
# Tyrosine-protein kinase Fyn (Homo sapiens), sequence (P06241 2-537 limits assumed): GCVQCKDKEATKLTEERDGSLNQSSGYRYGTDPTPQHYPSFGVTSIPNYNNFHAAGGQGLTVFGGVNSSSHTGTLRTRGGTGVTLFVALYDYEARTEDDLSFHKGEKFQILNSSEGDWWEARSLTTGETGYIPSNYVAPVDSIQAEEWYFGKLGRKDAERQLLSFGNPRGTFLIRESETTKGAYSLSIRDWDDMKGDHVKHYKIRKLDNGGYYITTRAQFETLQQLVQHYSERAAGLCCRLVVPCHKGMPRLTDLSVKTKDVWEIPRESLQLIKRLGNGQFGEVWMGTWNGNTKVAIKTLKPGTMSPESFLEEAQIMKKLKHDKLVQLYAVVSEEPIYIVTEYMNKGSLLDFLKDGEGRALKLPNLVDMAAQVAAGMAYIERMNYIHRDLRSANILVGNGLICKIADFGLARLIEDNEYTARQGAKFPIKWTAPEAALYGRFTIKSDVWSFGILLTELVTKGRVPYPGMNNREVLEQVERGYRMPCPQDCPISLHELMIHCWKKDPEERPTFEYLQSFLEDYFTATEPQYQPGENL
# Serine/threonine-protein kinase PLK1 (Homo sapiens), sequence (P53350 whole entry): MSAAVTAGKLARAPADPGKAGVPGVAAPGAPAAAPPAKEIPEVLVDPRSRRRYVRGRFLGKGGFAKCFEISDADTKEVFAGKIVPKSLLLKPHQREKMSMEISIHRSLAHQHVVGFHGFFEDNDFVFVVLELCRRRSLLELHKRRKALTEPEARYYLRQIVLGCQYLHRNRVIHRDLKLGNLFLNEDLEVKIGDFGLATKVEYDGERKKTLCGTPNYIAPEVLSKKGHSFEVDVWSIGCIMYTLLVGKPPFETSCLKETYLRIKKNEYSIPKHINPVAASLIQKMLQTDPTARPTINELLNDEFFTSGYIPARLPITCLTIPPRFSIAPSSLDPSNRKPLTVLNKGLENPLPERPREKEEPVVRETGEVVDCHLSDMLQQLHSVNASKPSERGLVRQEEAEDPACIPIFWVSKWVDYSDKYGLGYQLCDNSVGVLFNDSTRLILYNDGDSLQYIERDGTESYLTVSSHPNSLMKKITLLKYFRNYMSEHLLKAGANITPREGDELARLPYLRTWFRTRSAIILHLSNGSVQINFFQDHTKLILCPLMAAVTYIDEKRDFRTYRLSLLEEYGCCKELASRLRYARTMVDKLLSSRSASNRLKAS
# Serine/threonine-protein kinase Nek6 (Homo sapiens), sequence (Q9HC98 whole entry): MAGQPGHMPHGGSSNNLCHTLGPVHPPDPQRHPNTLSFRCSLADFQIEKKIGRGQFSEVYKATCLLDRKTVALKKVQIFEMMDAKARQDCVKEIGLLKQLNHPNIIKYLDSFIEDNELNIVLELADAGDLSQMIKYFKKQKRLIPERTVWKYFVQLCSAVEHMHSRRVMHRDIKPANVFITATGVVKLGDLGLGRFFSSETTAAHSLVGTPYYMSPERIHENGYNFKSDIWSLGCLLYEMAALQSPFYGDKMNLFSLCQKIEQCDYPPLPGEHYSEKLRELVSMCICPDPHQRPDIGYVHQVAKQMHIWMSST
# Macrophage colony-stimulating factor 1 receptor (Homo sapiens), sequence (P07333 whole entry): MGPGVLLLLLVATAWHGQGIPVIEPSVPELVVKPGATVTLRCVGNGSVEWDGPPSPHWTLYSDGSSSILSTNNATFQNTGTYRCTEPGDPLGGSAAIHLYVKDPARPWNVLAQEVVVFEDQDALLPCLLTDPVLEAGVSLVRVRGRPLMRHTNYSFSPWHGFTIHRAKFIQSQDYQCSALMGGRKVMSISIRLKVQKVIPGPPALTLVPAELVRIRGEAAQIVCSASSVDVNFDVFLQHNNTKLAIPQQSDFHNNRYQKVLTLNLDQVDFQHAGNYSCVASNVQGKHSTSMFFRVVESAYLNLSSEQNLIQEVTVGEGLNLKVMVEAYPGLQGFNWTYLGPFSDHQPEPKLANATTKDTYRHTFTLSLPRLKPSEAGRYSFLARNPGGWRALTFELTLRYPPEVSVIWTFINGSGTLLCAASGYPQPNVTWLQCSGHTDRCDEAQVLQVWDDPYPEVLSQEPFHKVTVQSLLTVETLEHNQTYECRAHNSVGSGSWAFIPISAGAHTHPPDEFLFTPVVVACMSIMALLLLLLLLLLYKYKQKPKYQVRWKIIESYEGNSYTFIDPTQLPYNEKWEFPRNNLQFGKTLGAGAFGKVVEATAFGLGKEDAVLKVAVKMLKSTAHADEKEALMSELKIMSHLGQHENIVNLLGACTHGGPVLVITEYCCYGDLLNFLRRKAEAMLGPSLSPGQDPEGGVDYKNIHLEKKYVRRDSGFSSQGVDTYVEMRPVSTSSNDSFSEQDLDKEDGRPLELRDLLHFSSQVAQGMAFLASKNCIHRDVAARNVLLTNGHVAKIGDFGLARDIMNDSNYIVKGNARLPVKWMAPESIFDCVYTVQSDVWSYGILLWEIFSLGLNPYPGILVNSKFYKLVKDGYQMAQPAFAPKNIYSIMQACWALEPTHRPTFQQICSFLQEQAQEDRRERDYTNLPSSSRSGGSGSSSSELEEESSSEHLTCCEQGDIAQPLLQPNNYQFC
# Vascular endothelial growth factor receptor 3 (Homo sapiens), sequence (P35916 whole entry): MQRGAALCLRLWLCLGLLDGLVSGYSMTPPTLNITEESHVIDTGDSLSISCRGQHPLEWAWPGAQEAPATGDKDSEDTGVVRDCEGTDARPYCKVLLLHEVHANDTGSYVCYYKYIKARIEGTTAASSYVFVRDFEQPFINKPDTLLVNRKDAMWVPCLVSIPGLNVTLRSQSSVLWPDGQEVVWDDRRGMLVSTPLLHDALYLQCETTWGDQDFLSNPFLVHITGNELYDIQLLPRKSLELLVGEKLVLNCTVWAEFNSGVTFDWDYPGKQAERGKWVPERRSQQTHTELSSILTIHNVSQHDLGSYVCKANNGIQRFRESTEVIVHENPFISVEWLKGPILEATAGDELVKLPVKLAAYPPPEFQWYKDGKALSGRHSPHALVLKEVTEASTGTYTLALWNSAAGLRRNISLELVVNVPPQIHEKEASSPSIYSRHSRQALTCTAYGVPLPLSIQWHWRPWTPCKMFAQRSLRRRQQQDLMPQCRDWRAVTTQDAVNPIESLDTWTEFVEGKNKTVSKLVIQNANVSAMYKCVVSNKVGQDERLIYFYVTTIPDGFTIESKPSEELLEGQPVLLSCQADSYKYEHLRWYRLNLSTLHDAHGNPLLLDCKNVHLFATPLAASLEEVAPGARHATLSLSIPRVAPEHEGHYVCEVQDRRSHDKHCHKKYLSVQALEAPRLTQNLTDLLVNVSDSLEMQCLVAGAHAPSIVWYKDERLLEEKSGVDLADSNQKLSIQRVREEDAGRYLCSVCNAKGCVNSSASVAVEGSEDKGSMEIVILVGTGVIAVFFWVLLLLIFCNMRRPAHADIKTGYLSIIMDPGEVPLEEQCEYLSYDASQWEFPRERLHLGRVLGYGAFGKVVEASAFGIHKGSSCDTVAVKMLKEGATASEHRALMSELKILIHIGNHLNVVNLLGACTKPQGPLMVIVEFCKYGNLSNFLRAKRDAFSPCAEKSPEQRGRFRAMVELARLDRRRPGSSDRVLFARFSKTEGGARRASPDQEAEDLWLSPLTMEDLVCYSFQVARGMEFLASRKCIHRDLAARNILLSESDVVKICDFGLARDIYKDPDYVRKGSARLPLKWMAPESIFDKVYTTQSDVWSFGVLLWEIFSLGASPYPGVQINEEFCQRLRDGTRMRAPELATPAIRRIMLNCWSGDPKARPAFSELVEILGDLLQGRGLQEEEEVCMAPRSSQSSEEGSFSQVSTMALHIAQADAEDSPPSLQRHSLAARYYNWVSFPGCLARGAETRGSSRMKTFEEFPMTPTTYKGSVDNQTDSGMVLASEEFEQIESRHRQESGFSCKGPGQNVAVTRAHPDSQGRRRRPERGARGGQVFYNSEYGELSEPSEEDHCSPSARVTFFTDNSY
# Serine/threonine-protein kinase Nek7 (Homo sapiens), sequence (Q8TDX7 whole entry, looked up): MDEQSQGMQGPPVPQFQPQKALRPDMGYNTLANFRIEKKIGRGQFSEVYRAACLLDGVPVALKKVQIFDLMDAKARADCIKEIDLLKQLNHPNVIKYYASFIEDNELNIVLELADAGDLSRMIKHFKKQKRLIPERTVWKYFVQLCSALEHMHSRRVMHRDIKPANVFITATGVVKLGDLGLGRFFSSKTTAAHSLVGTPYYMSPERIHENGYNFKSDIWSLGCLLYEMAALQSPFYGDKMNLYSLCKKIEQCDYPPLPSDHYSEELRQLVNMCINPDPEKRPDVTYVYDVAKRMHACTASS
Compound,inhibition [1] [%],inhibition [2] [%],inhibition [3] [%],inhibition [4] [%],inhibition [5] [%],inhibition [6] [%],inhibition [7] [%],inhibition [8] [%],inhibition [9] [%],inhibition [10] [%],inhibition [11] [%],inhibition [12] [%],inhibition [13] [%],inhibition [14] [%],inhibition [15] [%],inhibition [16] [%],inhibition [17] [%],inhibition [18] [%],inhibition [19] [%],inhibition [20] [%]
COc1cc2c(cc1Nc1nc(Nc3cccc(F)c3C(N)=O)c3cc[nH]c3n1)N(C(=O)CN1CCN(C(C)C)CC1)CC2,2.31,2.53,6.64,2.3,2.17,1.18,1.05,3.3,6.3,0.4,6.33,4.96,25.8,11.4,2,-0.29,4.32,-0.95,5.37,1.51
COc1ccccc1-c1cc(/C=C2\C(=O)Nc3ncc(Br)cc32)cc(Br)c1O,12.5,2.67,0.39,6.8,6.16,3.44,0.04,6.5,3.62,3.73,3.53,4.19,9.04,12.7,4.73,1.8,4.28,3.88,7.16,5.35
